{"source": "paper PMC11006913", "test_in_all_cases": "PBM; 200 nM protein, PBS", "details_in_all_cases": "dsDNA, one strand shown", "key": {"[1]": {"target": "HOXA7 (Homo sapiens, UniProt P31268 116-202)", "sequence (P31268 116-202)": "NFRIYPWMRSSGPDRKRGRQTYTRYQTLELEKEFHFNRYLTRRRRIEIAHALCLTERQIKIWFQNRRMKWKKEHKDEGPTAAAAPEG"}, "[2]": {"target": "HOXA2 (Homo sapiens, UniProt O43364 129-215, R185T)", "sequence (O43364 129-215 R185T)": "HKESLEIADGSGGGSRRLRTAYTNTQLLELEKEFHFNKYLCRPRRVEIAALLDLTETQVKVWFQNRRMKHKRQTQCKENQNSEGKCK"}, "[3]": {"target": "HOXA2 (Homo sapiens, UniProt O43364 129-215, R185K)", "sequence (O43364 129-215 R185K)": "as the sequence (O43364 129-215 R185T) above, with T57K counted along it"}, "[4]": {"target": "HOXA2 (Homo sapiens, UniProt O43364 129-215, Y150S)", "sequence (O43364 129-215 Y150S)": "as the sequence (O43364 129-215 R185T) above, with Y22S, T57R counted along it"}, "[5]": {"target": "HOXA7 (Homo sapiens, UniProt P31268 116-202, W177C)", "sequence (P31268 116-202 W177C)": "as the sequence (P31268 116-202) above, with W62C counted along it"}, "[6]": {"target": "HOXA2 (Homo sapiens, UniProt O43364 129-215)", "sequence (O43364 129-215)": "as the sequence (O43364 129-215 R185T) above, with T57R counted along it"}, "[7]": {"target": "ALX3 (Homo sapiens, UniProt O95076 139-225)", "sequence (O95076 139-225)": "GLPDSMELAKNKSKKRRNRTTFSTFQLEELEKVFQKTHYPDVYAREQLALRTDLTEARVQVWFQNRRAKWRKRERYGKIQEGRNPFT"}, "[8]": {"target": "HOXB6 (Homo sapiens, UniProt P17509 132-218, K202E)", "sequence (P17509 132-218 K202E)": "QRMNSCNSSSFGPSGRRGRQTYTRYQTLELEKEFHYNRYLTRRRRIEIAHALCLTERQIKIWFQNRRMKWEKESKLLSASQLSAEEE"}, "[9]": {"target": "HOXA4 (Homo sapiens, UniProt Q00056 201-287, R217L)", "sequence (Q00056 201-287 R217L)": "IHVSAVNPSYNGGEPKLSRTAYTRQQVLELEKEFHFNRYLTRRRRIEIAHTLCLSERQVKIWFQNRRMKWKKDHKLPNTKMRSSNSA"}, "[10]": {"target": "HOXC10 (Homo sapiens, UniProt Q9NYD6 254-340, K271E)", "sequence (Q9NYD6 254-340 K271E)": "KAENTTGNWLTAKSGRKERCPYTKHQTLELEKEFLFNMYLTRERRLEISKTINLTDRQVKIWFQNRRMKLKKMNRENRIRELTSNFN"}, "[11]": {"target": "MSX2 (Homo sapiens, UniProt P35548 130-214, F161Y)", "sequence (P35548 130-214 F161Y)": "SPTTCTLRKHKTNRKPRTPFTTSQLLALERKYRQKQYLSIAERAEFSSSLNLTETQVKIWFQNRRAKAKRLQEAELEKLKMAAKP"}, "[12]": {"target": "HOXA4 (Homo sapiens, UniProt Q00056 201-287, W262F)", "sequence (Q00056 201-287 W262F)": "as the sequence (Q00056 201-287 R217L) above, with L17R, W62F counted along it"}, "[13]": {"target": "HOXB6 (Homo sapiens, UniProt P17509 132-218)", "sequence (P17509 132-218)": "as the sequence (P17509 132-218 K202E) above, with E71K counted along it"}, "[14]": {"target": "ALX1 (Homo sapiens, UniProt Q15699 118-204, L144V)", "sequence (Q15699 118-204 L144V)": "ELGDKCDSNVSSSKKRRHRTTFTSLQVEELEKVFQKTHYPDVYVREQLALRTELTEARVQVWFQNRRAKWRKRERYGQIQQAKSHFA"}, "[15]": {"target": "ALX1 (Homo sapiens, UniProt Q15699 118-204, L144R)", "sequence (Q15699 118-204 L144R)": "as the sequence (Q15699 118-204 L144V) above, with V27R counted along it"}, "[16]": {"target": "ALX1 (Homo sapiens, UniProt Q15699 118-204)", "sequence (Q15699 118-204)": "as the sequence (Q15699 118-204 L144V) above, with V27L counted along it"}, "[17]": {"target": "ALX4 (Homo sapiens, UniProt Q9H161 200-286)", "sequence (Q9H161 200-286)": "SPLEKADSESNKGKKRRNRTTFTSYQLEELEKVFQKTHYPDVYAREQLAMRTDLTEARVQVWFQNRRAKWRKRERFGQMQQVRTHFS"}, "[18]": {"target": "ALX4 (Homo sapiens, UniProt Q9H161 200-286, Q225E)", "sequence (Q9H161 200-286 Q225E)": "as the sequence (Q9H161 200-286) above, with Q26E counted along it"}, "[19]": {"target": "PROP1 (Homo sapiens, UniProt O75360 56-141)", "sequence (O75360 56-141)": "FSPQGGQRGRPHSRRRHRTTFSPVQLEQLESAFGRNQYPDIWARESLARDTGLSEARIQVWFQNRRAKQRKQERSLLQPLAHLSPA"}, "[20]": {"target": "PROP1 (Homo sapiens, UniProt O75360 56-141, R99H)", "sequence (O75360 56-141 R99H)": "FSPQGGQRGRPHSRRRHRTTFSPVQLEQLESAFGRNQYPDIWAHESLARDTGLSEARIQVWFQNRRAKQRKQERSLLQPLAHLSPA"}, "[21]": {"target": "PROP1 (Homo sapiens, UniProt O75360 56-141, F88S)", "sequence (O75360 56-141 F88S)": "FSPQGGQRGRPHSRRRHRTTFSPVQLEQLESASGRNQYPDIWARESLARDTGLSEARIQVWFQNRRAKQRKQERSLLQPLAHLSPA"}, "[22]": {"target": "T1, PAX4 (Homo sapiens, UniProt O43316 9-242, R200K)", "T1 sequence": "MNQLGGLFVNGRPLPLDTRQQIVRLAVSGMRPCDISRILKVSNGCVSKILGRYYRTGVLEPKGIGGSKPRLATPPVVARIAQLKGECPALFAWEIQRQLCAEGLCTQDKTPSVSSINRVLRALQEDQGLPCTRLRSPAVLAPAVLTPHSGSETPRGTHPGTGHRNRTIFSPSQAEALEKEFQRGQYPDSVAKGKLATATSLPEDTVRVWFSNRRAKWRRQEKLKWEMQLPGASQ"}, "[23]": {"target": "T2, PAX4 (Homo sapiens, UniProt O43316 9-242)", "T2 sequence": "T1 sequence with K192R"}, "[24]": {"target": "T3, PAX4 (Homo sapiens, UniProt O43316 9-242, R200Q)", "T3 sequence": "T1 sequence with K192Q"}, "[25]": {"target": "T4, PAX4 (Homo sapiens, UniProt O43316 9-242, F177V)", "T4 sequence": "T1 sequence with F169V, K192R"}}, "note": "Numbering of substitutions follows the chain as printed.", "data": [{"sequence": "AATAACAT", "values": [{"measurement": "binding signal", "setting": "[1]", "result": "10.1 upbm affinity estimate (log intensity, higher = more binding, comparable within an allelic series)"}, {"measurement": "binding signal", "setting": "[2]", "result": "9.56 upbm affinity estimate (log intensity, higher = more binding, comparable within an allelic series)"}, {"measurement": "binding signal", "setting": "[3]", "result": "11.6 upbm affinity estimate (log intensity, higher = more binding, comparable within an allelic series)"}, {"measurement": "binding signal", "setting": "[4]", "result": "10.9 upbm affinity estimate (log intensity, higher = more binding, comparable within an allelic series)"}, {"measurement": "binding signal", "setting": "[5]", "result": "8.98 upbm affinity estimate (log intensity, higher = more binding, comparable within an allelic series)"}, {"measurement": "binding signal", "setting": "[6]", "result": "9.63 upbm affinity estimate (log intensity, higher = more binding, comparable within an allelic series)"}]}, {"sequence": "AACTTTAT", "values": [{"measurement": "binding signal", "setting": "[1]", "result": "9.71 upbm affinity estimate (log intensity, higher = more binding, comparable within an allelic series)"}, {"measurement": "binding signal", "setting": "[7]", "result": "9.63 upbm affinity estimate (log intensity, higher = more binding, comparable within an allelic series)"}, {"measurement": "binding signal", "setting": "[5]", "result": "8.8 upbm affinity estimate (log intensity, higher = more binding, comparable within an allelic series)"}]}, {"sequence": "AATTACCT", "values": [{"measurement": "binding signal", "setting": "[1]", "result": "11.3 upbm affinity estimate (log intensity, higher = more binding, comparable within an allelic series)"}, {"measurement": "binding signal", "setting": "[8]", "result": "9.87 upbm affinity estimate (log intensity, higher = more binding, comparable within an allelic series)"}, {"measurement": "binding signal", "setting": "[9]", "result": "12.1 upbm affinity estimate (log intensity, higher = more binding, comparable within an allelic series)"}, {"measurement": "binding signal", "setting": "[10]", "result": "11.9 upbm affinity estimate (log intensity, higher = more binding, comparable within an allelic series)"}, {"measurement": "binding signal", "setting": "[11]", "result": "12.9 upbm affinity estimate (log intensity, higher = more binding, comparable within an allelic series)"}, {"measurement": "binding signal", "setting": "[5]", "result": "8.74 upbm affinity estimate (log intensity, higher = more binding, comparable within an allelic series)"}, {"measurement": "binding signal", "setting": "[12]", "result": "11.5 upbm affinity estimate (log intensity, higher = more binding, comparable within an allelic series)"}, {"measurement": "binding signal", "setting": "[13]", "result": "11.8 upbm affinity estimate (log intensity, higher = more binding, comparable within an allelic series)"}]}, {"sequence": "CGTCGCCC", "values": [{"measurement": "binding signal", "setting": "[1]", "result": "8.61 upbm affinity estimate (log intensity, higher = more binding, comparable within an allelic series)"}, {"measurement": "binding signal", "setting": "[14]", "result": "6.4 upbm affinity estimate (log intensity, higher = more binding, comparable within an allelic series)"}, {"measurement": "binding signal", "setting": "[15]", "result": "6.34 upbm affinity estimate (log intensity, higher = more binding, comparable within an allelic series)"}, {"measurement": "binding signal", "setting": "[5]", "result": "8.42 upbm affinity estimate (log intensity, higher = more binding, comparable within an allelic series)"}, {"measurement": "binding signal", "setting": "[16]", "result": "6.57 upbm affinity estimate (log intensity, higher = more binding, comparable within an allelic series)"}]}, {"sequence": "AATTGTAA", "values": [{"measurement": "binding signal", "setting": "[1]", "result": "9.73 upbm affinity estimate (log intensity, higher = more binding, comparable within an allelic series)"}, {"measurement": "binding signal", "setting": "[5]", "result": "8.68 upbm affinity estimate (log intensity, higher = more binding, comparable within an allelic series)"}]}, {"sequence": "CCAAGCCA", "values": [{"measurement": "binding signal", "setting": "[1]", "result": "8.43 upbm affinity estimate (log intensity, higher = more binding, comparable within an allelic series)"}, {"measurement": "binding signal", "setting": "[14]", "result": "6.51 upbm affinity estimate (log intensity, higher = more binding, comparable within an allelic series)"}, {"measurement": "binding signal", "setting": "[15]", "result": "6.6 upbm affinity estimate (log intensity, higher = more binding, comparable within an allelic series)"}, {"measurement": "binding signal", "setting": "[5]", "result": "8.54 upbm affinity estimate (log intensity, higher = more binding, comparable within an allelic series)"}, {"measurement": "binding signal", "setting": "[16]", "result": "6.46 upbm affinity estimate (log intensity, higher = more binding, comparable within an allelic series)"}]}, {"sequence": "GAATATAA", "values": [{"measurement": "binding signal", "setting": "[1]", "result": "9.85 upbm affinity estimate (log intensity, higher = more binding, comparable within an allelic series)"}, {"measurement": "binding signal", "setting": "[17]", "result": "10.8 upbm affinity estimate (log intensity, higher = more binding, comparable within an allelic series)"}, {"measurement": "binding signal", "setting": "[18]", "result": "9.99 upbm affinity estimate (log intensity, higher = more binding, comparable within an allelic series)"}, {"measurement": "binding signal", "setting": "[5]", "result": "8.92 upbm affinity estimate (log intensity, higher = more binding, comparable within an allelic series)"}]}, {"sequence": "CGACTAGC", "values": [{"measurement": "binding signal", "setting": "[1]", "result": "8.47 upbm affinity estimate (log intensity, higher = more binding, comparable within an allelic series)"}, {"measurement": "binding signal", "setting": "[5]", "result": "8.47 upbm affinity estimate (log intensity, higher = more binding, comparable within an allelic series)"}]}, {"sequence": "GCTATAAC", "values": [{"measurement": "binding signal", "setting": "[1]", "result": "9.4 upbm affinity estimate (log intensity, higher = more binding, comparable within an allelic series)"}, {"measurement": "binding signal", "setting": "[14]", "result": "8.22 upbm affinity estimate (log intensity, higher = more binding, comparable within an allelic series)"}, {"measurement": "binding signal", "setting": "[15]", "result": "8.11 upbm affinity estimate (log intensity, higher = more binding, comparable within an allelic series)"}, {"measurement": "binding signal", "setting": "[5]", "result": "8.68 upbm affinity estimate (log intensity, higher = more binding, comparable within an allelic series)"}, {"measurement": "binding signal", "setting": "[16]", "result": "8.21 upbm affinity estimate (log intensity, higher = more binding, comparable within an allelic series)"}]}, {"sequence": "AGCTTTCC", "values": [{"measurement": "binding signal", "setting": "[1]", "result": "8.42 upbm affinity estimate (log intensity, higher = more binding, comparable within an allelic series)"}, {"measurement": "binding signal", "setting": "[19]", "result": "6.7 upbm affinity estimate (log intensity, higher = more binding, comparable within an allelic series)"}, {"measurement": "binding signal", "setting": "[20]", "result": "6.84 upbm affinity estimate (log intensity, higher = more binding, comparable within an allelic series)"}, {"measurement": "binding signal", "setting": "[21]", "result": "7.01 upbm affinity estimate (log intensity, higher = more binding, comparable within an allelic series)"}, {"measurement": "binding signal", "setting": "[5]", "result": "8.43 upbm affinity estimate (log intensity, higher = more binding, comparable within an allelic series)"}]}, {"sequence": "GATTACAC", "values": [{"measurement": "binding signal", "setting": "[1]", "result": "9.6 upbm affinity estimate (log intensity, higher = more binding, comparable within an allelic series)"}, {"measurement": "binding signal", "setting": "[22]", "result": "10.9 upbm affinity estimate (log intensity, higher = more binding, comparable within an allelic series)"}, {"measurement": "binding signal", "setting": "[23]", "result": "11.2 upbm affinity estimate (log intensity, higher = more binding, comparable within an allelic series)"}, {"measurement": "binding signal", "setting": "[24]", "result": "11 upbm affinity estimate (log intensity, higher = more binding, comparable within an allelic series)"}, {"measurement": "binding signal", "setting": "[25]", "result": "10.3 upbm affinity estimate (log intensity, higher = more binding, comparable within an allelic series)"}, {"measurement": "binding signal", "setting": "[5]", "result": "8.73 upbm affinity estimate (log intensity, higher = more binding, comparable within an allelic series)"}]}, {"sequence": "CATTATTA", "values": [{"measurement": "binding signal", "setting": "[1]", "result": "11.1 upbm affinity estimate (log intensity, higher = more binding, comparable within an allelic series)"}, {"measurement": "binding signal", "setting": "[8]", "result": "10 upbm affinity estimate (log intensity, higher = more binding, comparable within an allelic series)"}, {"measurement": "binding signal", "setting": "[5]", "result": "8.89 upbm affinity estimate (log intensity, higher = more binding, comparable within an allelic series)"}]}]}
